Screens: PubChem, National Center for Advancing Translational Sciences (NCATS)
GPT2 inh: Primary qHTS assay for inhibitors of Glutamate pyruvate transaminase 2 (GPT2); Potency, µM (top dose mostly 57.7 µM), hits mostly inhibitors; AID 1671188, 2021; Alanine aminotransferase 2 (Homo sapiens), Q8TD30; Recombinant GPT2, coupled pyruvate oxidase/HRP Amplex Red fluorescence; hit rate 0.25% among 100,000; also: nearly all actives have a fitted effect of over 60% in size
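Inhibition is scored from Amplex Red fluorescence generated when pyruvate oxidase and HRP act on pyruvate released by GPT2. Reactions contain 10ng/uL enzyme, 250uM a-KG and 2mM L-alanine and run 30 min at room temperature.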
Luciferase inh: Firefly luciferase inhibition profiling of diverse chemical library using quantitative high-throughput screening; purified P. pyralis luciferase, luminescence, biochemical; hit rate 2.5% among 76,000; Potency, µM (highest dose often 115 µM), actives largely listed as inhibitors; Luciferin 4-monooxygenase (Photinus pyralis), P08659; also: nearly all actives have a fitted effect of over 65% in size
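FLuc 10nM, D-luciferin 10uM, ATP 10uM, Mg acetate 10mM, Tris acetate pH 7.5, Tween/BSA; cpd qHTS; enzyme added last; CCD luminescence.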
NPR1 antag: Natriuretic polypeptide receptor (hNpr1) antagonism - Primary qHTS | HEK293 hNpr1 GloSensor cGMP, ANP-stimulated luminescence | Potency, µM (highest dose often 46.3 µM), most hits filed as inhibitors | hit rate 1.6% among 76,000 | AID 1347048, 2019; calls by dose curve; also: nearly all actives have a fitted effect of over 60% in size
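HEK293 cells stably expressing human Npr1 and cGMP GloSensor pGS-40F, loaded 2 h with 2% GloSensor reagent, given compound 30 min at room temperature. Luminescence read before and 20 min after 0.1 nM hNppA.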
HEK cytotox: Cytotoxic Profiling in HEK 293 Cell Line of Diverse Libraries Using Quantitative High-Throughput Screening | HEK 293 viability, ATP luminescence (CellTiter-Glo), 48-72 h | Potency, µM (doses to about 115 µM), actives largely listed as inhibitors | hit rate 6.6% among 94,000 | AID 1345083, 2018; also: nearly all actives have a fitted effect of over 60% in size
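HEK 293 cells seeded at 250 cells/well were exposed to compound for 48 or 72 hr at 37 degree Celsius. Viability taken as ATP content by CellTiter-Glo luminescence.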
3T3 cytotox: Cytotoxic Profiling in NIH 3T3 Cell Line of Diverse Libraries Using Quantitative High-Throughput Screening. NIH 3T3 viability, CellTiter-Glo ATP luminescence, 48-72 h. hit rate 4.3% among 94,000. Potency, µM (series often up to 96.7 µM), actives largely listed as inhibitors; also: nearly all actives have a fitted effect of over 55% in size
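NIH 3T3 cells at 400 cells/well received 23 nL of compound by pintool and were incubated 48 or 72 h at 37 °C. Viability was read as ATP-coupled CellTiter-Glo luminescence.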
NPR1 antag cnf: Natriuretic polypeptide receptor (hNpr1) antagonism - Confirmation; shares compounds with NPR1 antag; HEK293 hNpr1 cGMP GloSensor luminescence, ANP-stimulated; Potency, µM (top dose mostly 57.6 µM), hits mostly inhibitors; hit rate 76% among 1,400; AID 1347044, 2019; calls by dose curve; also: nearly all actives have a fitted effect of over 70% in size
Npr2 selectivity: Natriuretic polypeptide receptor (hNpr2) antagonism - Subtype selectivity assay; shares compounds with NPR1 antag; HEK293 hNpr2 GloSensor cGMP luminescence, CNP-stimulated; Potency, µM (highest dose often 57.6 µM), actives largely listed as inhibitors; hit rate 67% among 1,400; AID 1347046, 2019; calls by dose curve; also: nearly all actives have a fitted effect of over 70% in size
Target sequence (P20594 whole entry, looked up): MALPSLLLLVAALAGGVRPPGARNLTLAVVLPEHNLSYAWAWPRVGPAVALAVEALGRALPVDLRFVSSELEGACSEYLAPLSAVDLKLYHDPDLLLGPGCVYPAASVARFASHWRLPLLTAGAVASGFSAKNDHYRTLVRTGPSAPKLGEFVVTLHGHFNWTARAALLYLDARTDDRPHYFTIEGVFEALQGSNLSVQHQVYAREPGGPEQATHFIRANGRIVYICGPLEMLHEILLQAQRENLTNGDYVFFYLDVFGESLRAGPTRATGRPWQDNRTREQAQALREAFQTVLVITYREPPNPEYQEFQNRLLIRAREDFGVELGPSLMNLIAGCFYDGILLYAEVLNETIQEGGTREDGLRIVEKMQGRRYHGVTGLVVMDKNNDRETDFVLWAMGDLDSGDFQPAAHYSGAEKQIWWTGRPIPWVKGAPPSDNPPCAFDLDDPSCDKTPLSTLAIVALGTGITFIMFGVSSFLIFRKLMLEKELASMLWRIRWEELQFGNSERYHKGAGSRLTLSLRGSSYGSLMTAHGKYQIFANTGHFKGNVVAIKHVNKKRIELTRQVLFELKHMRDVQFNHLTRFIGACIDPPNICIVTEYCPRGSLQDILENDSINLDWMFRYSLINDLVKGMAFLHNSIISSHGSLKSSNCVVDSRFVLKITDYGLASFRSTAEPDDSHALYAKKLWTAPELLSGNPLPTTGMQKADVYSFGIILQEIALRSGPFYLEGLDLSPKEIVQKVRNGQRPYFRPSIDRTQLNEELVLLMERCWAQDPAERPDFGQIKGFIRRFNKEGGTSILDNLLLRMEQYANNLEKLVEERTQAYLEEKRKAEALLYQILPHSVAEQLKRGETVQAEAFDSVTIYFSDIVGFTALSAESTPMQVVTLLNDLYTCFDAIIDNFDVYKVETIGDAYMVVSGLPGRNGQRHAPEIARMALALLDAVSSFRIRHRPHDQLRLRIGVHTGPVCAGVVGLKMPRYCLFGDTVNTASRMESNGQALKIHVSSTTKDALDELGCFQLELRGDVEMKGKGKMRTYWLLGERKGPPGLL
FLuc counter: Natriuretic polypeptide receptor (hNpr1) antagonism - Confirmation firefly luciferase (FLuc) inhibition counterscreen. purified FLuc enzyme, luminescence, Km substrate. shares compounds with NPR1 antag. hit rate 0.7% among 1,400. Potency, µM (doses to about 57.6 µM), hits mostly inhibitors
GloSensor ctrl: Natriuretic polypeptide receptor (hNpr1) antagonism - Counterscreen GloSensor control cell line; shares compounds with NPR1 antag; HEK293 GloSensor cGMP, SNP-stimulated, luminescence; Potency, µM (doses to about 57.6 µM), hits mostly inhibitors; hit rate 69% among 1,400; AID 1347051, 2019; calls by dose curve; also: nearly all actives have a fitted effect of over 70% in size
Hits are given with their value; i = inactive; ? = inconclusive; nt = no result shown; [ ] = dose if it differs, or a comment. Most compounds without a hit are left out; they make up all but 10% or so of the library. Unless noted, calls follow the shape of the dose curve; as a rule, active = well fitted curve in the direction sought with a large enough effect; inconclusive = small, poorly fitted or top-dose-only effect, or another doubt; inactive = no such curve, though single readings can be large; an effect the other way counts as inactive or inconclusive.

SMILES	GPT2 inh	Luciferase inh	NPR1 antag	HEK cytotox	3T3 cytotox	NPR1 antag cnf	Npr2 selectivity	FLuc counter	GloSensor ctrl
O=C1CCCCCN1C1CCN(Cc2cccnc2)CC1	i	i	i	i	i	nt	nt	nt	nt
Cc1ccc2c(c1)nc1n2[C@@H](CNS(=O)(=O)Cc2ccccc2)COC1	i	i	22µM	?	?	35µM	35µM	i	28µM
Cc1ccc(C(=O)N2CCC3(CC2)CC(=O)Nc2ccccc2O3)cc1	i	nt	nt	?	i	24µM	24µM	i	15µM
Cc1ccccc1-c1cnc2[nH]cc(CC(=O)NCc3ccco3)c2c1	i	i	32µM	71µM	?	35µM	31µM	i	25µM
O=C(Cc1ccccc1Cl)NC1CCN(c2cc(C(F)(F)F)ncn2)CC1	i	i	11.2µM	?	i	19.3µM	15.3µM	i	15.3µM
CN(C)c1ccc(CN2CCC3(COc4ccccc4C(=O)N3)C2)cc1 (centres undefined)	i	i	i	?	?	nt	nt	nt	nt
COc1ccc(-c2noc(CC3CCN(C(=O)c4ccc(C)nc4)CC3)n2)cc1	i	i	7.1µM	?	?	5.4µM	6.9µM	i	5.4µM
O=[S+]([O-])(NC1CCCN(c2ccnc3ccnn23)C1)c1cccs1 (centres undefined)	i	nt	nt	?	?	nt	nt	nt	nt
COc1ccc(Cl)cc1S(=O)(=O)N1CCC(c2c[nH]c3c(C)cccc23)CC1	i	i	i	?	?	nt	nt	nt	nt
O=C(Nc1ccc(-c2nnc3n2CCCC3)cc1)c1cc(-c2ccccc2)n[nH]1	i	i	i	i	i	nt	nt	nt	nt
Cc1nn2c(c1-c1ccccc1Oc1ccccc1)N(Cc1ccc(C(=O)O)cc1)CCC2	i	i	2.8µM	45µM	25µM	?	?	i	?
Cc1ccc(CNC(=O)CCC2CCN(S(=O)(=O)c3ccccc3)CC2)cc1	i	i	i	i	?	i	i	i	i
CCc1ccccc1NC(=O)Cn1cccc1-c1nc(-c2ccc(OC)c(F)c2)no1	i	i	i	i	i	nt	nt	nt	nt
Clc1ccccc1C1(c2ccnc(NCc3ccccn3)n2)CCNCC1	i[11.5 µM]	i	i	?	i	nt	nt	nt	nt
Cc1ccc(C2Cn3nnc(C(=O)N4CCC(C(=O)NCc5ccccc5C)CC4)c3CO2)cc1 (centres undefined)	i	i	i	i	i	nt	nt	nt	nt
O=C1CC2(CCN(C(=O)C3CCN(C(=O)C4CCCC4)CC3)CC2)Oc2ccccc2N1	i	nt	nt	?	i	nt	nt	nt	nt
Nc1nccc(N2CCCC(Cc3ccccc3F)(C(=O)O)C2)n1 (centres undefined)	i[11.5 µM]	i	i	i	i	nt	nt	nt	nt
COCC[C@]1(O)CCN(Cc2cc(F)ccc2-n2cccn2)C[C@H]1C	i	i	i	?	i	nt	nt	nt	nt
O=C(CCC[C@H]1NC[C@@H]2CC1CN(Cc1ccccc1)C2)NCCCN1CCCCC1	i	i	i	i	i	nt	nt	nt	nt
COC(=O)Nc1cc(C2CC2)nn1-c1ccccc1	i	nt	nt	i	i	nt	nt	nt	nt
COc1ccc(-c2cc(N3CCN(C(=O)c4ccc(OC)cc4OC)CC3)n[nH]2)cc1	i	i	?	?	?	27µM	22µM	i	22µM
O=C(NCCNC(=O)C1CC1)c1ccc(-c2cccc(C(F)(F)F)c2)cc1	nt	nt	nt	?	i	nt	nt	nt	nt
O=C(c1nc2cccnc2n(Cc2ccccc2)c1=O)N1CCN([S+](=O)([O-])c2cccc(C(F)(F)F)c2)CC1	i	nt	nt	?	i	nt	nt	nt	nt
CC(=O)NC[C@H]1CN(c2ccc(N3CCN(C(=O)CO)CC3)c(F)c2)C(=O)O1	i	nt	nt	nt	nt	nt	nt	nt	nt
COc1ccc(NC(=O)Cc2c[nH]c3ncc(-c4ccccc4C)cc23)cc1	i	i	35µM	79µM	?	25µM	18µM	i	31µM
SMILES	GPT2 inh	Luciferase inh	NPR1 antag	HEK cytotox	3T3 cytotox	NPR1 antag cnf	Npr2 selectivity	FLuc counter	GloSensor ctrl
CC1CCCN(C(=O)c2cc3c(s2)CCN(C(=O)c2ccc(Cl)cc2)C3)C1 (centres undefined)	i	i	i	45µM	?	27µM	27µM	i	24µM
CN(C)C(=O)C1CCCN1c1nccc(Nc2ccccc2F)n1 (centres undefined)	i	nt	nt	i	i	nt	nt	nt	nt
COc1ccc(-c2cc(N3CCCN(C(=O)c4cccc(Br)c4)CC3)n[nH]2)cc1	i	i	?	?	?	?	14µM	i	i
CCOc1cc2c(cn1)NCCN(Cc1ccncc1Cl)C2	i	i	35µM	?	?	31µM	?	i	40µM
COc1ccccc1C(=O)NC1CCN(c2cc(C(F)(F)F)nc(C)n2)CC1	i	i	?	?	?	?	i	i	?
COc1ccc(-c2noc(-c3cccn3CC(=O)N(C)c3ccccc3)n2)cc1F	i	i	i	i	i	nt	nt	nt	nt
Cc1ccccc1CN1Cc2nc(NCc3cccc(F)c3)ccc2OCC1=O	i	i	?	?	79µM	40µM	35µM	i	40µM
O=C(Nc1cc(F)cc(C(F)(F)F)c1)N1CCCOC(Cn2cccn2)C1 (centres undefined)	i	i	13µM	?	?	22µM	22µM	i	19µM
COc1ccc(F)cc1-c1cccc(C(=O)NCCN[S+](=O)([O-])c2ccccc2)c1	i	nt	nt	?	?	nt	nt	nt	nt
